Test results reported in the supplement of paper PMC11732987, “Enantioselective OTUD7B fragment discovery through chemoproteomics screening and high-throughput optimisation” (Communications Chemistry, 2025).

How the values were obtained:
Experiment in all cases: log2 ratio of Biotin-Ahx-Ub-VS probe labelling (fragment/DMSO); higher = less target engagement (more negative = stronger competition), active = hit call of the paper (q ≤ 0.05, log2 ratio ≤ -1)
Details in all cases: compound concentration: 200 uM; treatment time: 3 h
USP34 = USP34 (UniProt Q70CQ2)
In short: (§1)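 HEK293T lysate in Tris/CHAPS/IGEPAL buffer with protease inhibitors (495 µg per sample) was given fragment at 200 µM or vehicle for 3 h, in triplicate. It then received Biotin-Ahx-Ub-VS at 0.5 µM final for 1 h. Labelled DUBs were NeutrAvidin-enriched, digested with LysC and trypsin, and run by diaPASEF LC-MS/MS. Values are average log2 fragment/vehicle ratios by unpaired t-test on global-median-normalised Spectronaut quantities of proteins with ≥2 unique peptides.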

USP36 = target: T1, USP36 (UniProt Q9P275)
T1 sequence (whole entry): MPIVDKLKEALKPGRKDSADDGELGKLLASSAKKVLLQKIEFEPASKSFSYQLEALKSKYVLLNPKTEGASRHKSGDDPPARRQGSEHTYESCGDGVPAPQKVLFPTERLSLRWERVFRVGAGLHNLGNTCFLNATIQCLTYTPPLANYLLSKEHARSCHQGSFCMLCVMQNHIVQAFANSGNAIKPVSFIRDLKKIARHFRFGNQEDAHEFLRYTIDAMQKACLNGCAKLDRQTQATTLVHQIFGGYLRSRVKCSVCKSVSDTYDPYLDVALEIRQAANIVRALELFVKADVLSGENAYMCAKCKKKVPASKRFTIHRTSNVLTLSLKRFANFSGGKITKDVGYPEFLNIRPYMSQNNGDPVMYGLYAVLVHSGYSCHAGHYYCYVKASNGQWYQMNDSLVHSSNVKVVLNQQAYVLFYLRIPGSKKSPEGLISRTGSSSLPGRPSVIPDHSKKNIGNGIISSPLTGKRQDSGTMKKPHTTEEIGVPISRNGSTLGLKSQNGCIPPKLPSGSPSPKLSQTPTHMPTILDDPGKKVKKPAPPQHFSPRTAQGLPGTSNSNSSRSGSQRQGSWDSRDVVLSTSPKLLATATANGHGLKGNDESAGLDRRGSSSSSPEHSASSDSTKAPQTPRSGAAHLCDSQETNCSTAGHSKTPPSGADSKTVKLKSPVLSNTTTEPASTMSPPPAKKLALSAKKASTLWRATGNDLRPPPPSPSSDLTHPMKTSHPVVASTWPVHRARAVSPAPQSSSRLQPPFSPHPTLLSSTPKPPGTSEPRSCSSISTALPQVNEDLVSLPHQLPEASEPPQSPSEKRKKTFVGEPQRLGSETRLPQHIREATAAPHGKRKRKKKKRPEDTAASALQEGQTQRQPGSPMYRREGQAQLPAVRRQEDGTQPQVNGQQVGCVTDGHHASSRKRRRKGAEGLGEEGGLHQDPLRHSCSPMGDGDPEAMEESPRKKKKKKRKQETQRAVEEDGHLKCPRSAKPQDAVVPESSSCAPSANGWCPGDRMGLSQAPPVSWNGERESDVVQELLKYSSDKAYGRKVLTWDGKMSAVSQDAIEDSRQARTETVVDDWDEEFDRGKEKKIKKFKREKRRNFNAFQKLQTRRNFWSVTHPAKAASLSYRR
In short: as §1

USP38 = target: T2, USP38 (UniProt Q8NB14)
T2 sequence (whole entry): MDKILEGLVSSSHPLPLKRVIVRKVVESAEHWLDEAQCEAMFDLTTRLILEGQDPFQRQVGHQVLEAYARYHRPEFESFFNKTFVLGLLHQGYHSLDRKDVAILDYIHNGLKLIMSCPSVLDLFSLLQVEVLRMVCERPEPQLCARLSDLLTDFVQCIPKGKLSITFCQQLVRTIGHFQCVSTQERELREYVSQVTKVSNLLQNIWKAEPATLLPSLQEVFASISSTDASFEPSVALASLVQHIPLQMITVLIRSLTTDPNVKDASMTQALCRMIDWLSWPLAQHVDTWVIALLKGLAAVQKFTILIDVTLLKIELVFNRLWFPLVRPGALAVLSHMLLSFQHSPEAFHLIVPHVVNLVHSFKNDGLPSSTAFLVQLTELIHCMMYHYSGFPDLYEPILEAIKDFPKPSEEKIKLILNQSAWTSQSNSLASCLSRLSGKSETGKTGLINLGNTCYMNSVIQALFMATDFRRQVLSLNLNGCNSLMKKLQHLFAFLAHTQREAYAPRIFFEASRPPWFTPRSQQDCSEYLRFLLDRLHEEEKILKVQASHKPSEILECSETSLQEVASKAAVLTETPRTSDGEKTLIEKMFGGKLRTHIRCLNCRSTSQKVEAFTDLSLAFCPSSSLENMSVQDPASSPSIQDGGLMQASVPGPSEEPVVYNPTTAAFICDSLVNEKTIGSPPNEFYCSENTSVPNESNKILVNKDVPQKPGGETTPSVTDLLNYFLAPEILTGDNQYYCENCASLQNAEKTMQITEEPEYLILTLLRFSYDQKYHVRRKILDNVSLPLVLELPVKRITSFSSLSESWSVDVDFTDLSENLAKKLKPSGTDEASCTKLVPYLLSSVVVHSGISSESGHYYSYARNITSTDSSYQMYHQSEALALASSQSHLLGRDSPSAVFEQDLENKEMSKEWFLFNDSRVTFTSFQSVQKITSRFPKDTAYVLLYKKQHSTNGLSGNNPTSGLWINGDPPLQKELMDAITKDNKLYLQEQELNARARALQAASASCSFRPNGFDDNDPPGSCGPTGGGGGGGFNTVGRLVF
In short: as §1

USP39 = target: T3, USP39 (UniProt Q53GS9)
T3 sequence (whole entry): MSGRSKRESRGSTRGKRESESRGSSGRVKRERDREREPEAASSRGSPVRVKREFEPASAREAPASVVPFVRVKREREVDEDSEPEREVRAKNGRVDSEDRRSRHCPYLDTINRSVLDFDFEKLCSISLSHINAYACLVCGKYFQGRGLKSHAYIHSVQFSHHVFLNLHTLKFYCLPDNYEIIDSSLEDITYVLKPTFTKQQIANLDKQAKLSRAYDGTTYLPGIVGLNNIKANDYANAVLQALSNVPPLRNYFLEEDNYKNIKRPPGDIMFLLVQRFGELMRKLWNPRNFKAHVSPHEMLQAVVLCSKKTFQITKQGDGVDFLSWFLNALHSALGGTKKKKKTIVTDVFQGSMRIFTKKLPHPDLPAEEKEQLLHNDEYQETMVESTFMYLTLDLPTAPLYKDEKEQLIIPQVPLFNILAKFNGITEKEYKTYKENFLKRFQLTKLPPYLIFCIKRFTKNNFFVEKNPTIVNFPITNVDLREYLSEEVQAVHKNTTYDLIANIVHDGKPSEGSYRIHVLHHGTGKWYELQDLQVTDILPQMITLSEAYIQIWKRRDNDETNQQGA
In short: as §1

USP4 = target: T4, USP4 (UniProt Q13107)
T4 sequence (whole entry): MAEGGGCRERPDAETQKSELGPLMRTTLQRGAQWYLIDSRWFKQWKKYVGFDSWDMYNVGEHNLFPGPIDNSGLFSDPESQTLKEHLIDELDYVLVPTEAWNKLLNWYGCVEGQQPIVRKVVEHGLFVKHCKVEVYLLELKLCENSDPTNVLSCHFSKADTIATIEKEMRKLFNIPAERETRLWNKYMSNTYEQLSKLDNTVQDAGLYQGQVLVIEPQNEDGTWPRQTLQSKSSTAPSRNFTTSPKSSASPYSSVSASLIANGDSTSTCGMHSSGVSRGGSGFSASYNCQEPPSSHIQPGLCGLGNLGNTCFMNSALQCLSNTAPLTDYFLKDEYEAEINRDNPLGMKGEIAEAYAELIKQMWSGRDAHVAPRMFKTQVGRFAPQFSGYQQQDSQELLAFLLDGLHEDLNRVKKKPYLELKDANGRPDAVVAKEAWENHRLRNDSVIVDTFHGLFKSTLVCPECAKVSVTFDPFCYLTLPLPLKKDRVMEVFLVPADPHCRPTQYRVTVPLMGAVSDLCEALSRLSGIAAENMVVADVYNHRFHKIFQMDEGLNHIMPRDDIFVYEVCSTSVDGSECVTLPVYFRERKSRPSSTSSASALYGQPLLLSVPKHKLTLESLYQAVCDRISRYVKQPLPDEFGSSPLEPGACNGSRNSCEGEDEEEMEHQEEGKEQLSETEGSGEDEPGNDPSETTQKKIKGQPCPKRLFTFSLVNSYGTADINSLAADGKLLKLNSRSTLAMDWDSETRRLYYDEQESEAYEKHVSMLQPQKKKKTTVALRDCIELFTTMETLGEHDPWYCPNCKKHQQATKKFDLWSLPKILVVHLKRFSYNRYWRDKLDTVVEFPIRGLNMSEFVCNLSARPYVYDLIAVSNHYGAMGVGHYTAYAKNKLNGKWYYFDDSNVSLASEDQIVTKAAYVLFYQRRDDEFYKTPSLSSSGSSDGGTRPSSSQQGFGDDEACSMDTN
In short: as §1

Measured: log2 ratio of Biotin-Ahx-Ub-VS probe labelling

Chain of USP34 (Q70CQ2 whole entry, the tested form may be a part): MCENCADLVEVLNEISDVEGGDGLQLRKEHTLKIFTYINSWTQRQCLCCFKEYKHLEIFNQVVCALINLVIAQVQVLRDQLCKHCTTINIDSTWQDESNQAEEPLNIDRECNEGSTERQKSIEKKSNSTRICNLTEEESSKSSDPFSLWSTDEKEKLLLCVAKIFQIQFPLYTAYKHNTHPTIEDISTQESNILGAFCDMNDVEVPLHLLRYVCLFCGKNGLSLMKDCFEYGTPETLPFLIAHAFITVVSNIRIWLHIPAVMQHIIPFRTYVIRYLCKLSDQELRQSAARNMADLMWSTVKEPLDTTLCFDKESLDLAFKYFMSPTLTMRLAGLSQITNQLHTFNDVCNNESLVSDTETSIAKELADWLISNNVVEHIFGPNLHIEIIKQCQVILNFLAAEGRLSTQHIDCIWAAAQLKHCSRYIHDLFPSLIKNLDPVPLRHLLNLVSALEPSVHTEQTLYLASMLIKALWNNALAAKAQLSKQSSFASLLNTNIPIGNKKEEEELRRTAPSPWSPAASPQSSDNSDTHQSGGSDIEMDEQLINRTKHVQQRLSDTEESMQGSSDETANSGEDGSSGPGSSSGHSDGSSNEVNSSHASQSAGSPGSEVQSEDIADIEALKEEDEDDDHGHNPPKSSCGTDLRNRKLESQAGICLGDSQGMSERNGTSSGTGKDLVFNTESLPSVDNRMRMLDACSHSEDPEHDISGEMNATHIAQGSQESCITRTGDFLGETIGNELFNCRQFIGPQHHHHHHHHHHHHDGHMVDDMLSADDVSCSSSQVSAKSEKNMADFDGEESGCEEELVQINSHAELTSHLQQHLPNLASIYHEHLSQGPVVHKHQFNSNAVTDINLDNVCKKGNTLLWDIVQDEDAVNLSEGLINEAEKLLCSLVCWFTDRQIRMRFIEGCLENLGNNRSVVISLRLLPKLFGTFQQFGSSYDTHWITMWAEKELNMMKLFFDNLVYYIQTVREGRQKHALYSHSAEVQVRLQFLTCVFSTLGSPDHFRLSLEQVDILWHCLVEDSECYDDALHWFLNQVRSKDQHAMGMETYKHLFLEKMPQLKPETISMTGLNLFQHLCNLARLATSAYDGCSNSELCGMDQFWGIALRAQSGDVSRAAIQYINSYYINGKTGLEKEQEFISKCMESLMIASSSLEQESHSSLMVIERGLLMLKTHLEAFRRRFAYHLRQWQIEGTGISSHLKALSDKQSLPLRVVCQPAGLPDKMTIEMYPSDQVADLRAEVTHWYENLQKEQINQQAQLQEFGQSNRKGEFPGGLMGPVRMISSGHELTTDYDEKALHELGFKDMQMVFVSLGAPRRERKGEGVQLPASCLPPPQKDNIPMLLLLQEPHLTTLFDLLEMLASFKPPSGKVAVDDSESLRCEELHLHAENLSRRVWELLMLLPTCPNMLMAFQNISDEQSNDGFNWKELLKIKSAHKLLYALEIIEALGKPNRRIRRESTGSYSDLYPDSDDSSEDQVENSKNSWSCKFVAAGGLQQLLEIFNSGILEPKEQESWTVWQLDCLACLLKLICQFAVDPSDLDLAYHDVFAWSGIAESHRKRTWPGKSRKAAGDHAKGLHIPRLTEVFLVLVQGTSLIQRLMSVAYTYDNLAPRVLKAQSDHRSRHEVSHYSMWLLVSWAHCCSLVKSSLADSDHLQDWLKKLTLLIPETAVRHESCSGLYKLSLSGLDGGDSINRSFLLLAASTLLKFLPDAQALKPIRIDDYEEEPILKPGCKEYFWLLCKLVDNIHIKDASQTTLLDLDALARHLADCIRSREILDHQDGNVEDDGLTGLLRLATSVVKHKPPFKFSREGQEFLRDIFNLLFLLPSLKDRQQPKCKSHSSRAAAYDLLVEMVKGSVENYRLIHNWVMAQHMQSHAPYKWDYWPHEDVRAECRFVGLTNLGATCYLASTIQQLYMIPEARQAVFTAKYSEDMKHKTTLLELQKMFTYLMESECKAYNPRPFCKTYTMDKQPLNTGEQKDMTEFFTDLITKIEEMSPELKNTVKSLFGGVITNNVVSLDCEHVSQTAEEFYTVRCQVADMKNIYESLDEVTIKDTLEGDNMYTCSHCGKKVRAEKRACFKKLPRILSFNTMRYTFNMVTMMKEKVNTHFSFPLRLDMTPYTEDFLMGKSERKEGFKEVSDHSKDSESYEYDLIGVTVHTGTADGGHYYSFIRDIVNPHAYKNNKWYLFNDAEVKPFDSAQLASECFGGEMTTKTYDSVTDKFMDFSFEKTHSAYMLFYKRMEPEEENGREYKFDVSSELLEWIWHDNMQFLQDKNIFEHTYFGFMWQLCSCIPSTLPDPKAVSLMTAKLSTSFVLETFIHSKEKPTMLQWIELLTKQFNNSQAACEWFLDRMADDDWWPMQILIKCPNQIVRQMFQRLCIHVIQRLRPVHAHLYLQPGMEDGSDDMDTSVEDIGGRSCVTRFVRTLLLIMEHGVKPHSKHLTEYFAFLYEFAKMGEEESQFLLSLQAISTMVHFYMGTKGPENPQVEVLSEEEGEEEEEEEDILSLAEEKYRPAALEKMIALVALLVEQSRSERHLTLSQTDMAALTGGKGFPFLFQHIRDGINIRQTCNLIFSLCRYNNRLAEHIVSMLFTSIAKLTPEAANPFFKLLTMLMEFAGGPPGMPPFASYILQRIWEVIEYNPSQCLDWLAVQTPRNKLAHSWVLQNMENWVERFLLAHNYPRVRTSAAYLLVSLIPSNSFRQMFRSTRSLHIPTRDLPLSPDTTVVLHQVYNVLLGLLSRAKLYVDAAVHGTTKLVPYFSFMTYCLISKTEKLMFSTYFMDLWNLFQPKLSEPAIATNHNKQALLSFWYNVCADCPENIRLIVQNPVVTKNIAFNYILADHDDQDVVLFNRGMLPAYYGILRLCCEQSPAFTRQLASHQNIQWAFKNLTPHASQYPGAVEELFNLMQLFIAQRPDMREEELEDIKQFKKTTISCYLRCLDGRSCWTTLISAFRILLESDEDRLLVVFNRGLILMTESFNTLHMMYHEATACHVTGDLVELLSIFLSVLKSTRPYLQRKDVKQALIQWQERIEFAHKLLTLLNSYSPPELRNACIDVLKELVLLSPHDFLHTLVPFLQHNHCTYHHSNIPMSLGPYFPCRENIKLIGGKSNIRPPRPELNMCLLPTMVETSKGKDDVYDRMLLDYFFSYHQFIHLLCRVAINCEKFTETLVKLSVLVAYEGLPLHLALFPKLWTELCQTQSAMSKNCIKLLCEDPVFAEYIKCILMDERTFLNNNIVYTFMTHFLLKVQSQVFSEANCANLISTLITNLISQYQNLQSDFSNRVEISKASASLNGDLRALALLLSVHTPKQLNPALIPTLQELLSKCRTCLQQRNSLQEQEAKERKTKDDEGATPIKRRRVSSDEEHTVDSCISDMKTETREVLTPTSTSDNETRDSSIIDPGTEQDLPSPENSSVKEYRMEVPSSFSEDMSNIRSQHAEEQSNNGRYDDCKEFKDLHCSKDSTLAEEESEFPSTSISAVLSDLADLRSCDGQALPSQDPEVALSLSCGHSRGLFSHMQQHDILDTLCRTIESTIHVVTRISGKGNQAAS

O=C(CCl)N1CCN2C(=O)CCC2C1 (stereo not given)
inactive: USP34 -0.0311 | USP36 0.272 | USP38 0.0868 | USP39 -0.106 | USP4 -0.0639
